Shown are actives, neighbours in structure and some others; about 3.4% of the full set was active somewhere.
PAX8 reporter: PAX8 transcriptional activity inhibition; hit rate 1.2% among 360,000; inhibition, % at 12.6 µM; RMG-I TPO-luciferase reporter, SteadyGlo, 24 h;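 active = mean replicate inhibition at least 60% with every replicate also reaching 60%; inconclusive = only one of the two criteria is met; inactive = mean below 60% and not all replicates reaching 60%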;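 also: luciferase light reporting Pax8 driven TPO promoter activity; plate controls were median of neutral control wells for no effect and mitoxantrone controls for full effect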
SIRT5 block: inhibitors of human sirtuin-5 desuccinylase; Purified SirT5, succinyl-peptide AMC, trypsin-coupled fluorescence; inhibition, % at 15 µM; AID 652115; hit rate 1.1% among 330,000; Q9NXA8; in the data active = inhibition above about 15%; inconclusive = no clear call, values can overlap the other calls
Target sequence (Q9NXA8 whole entry, looked up): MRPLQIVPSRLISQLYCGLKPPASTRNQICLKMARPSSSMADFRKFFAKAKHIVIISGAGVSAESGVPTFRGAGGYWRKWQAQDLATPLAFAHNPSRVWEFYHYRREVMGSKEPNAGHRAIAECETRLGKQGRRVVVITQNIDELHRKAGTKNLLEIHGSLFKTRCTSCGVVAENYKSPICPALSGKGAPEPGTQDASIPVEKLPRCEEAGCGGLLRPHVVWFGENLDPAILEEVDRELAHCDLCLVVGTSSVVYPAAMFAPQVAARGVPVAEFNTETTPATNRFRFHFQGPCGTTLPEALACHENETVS
LGR2 inh: inhibitors of bursicon-induced Drosophila LGR2 receptor cAMP signaling | inhibition, % at 9.99 µM | hit rate 0.35% among 380,000 | AID 720647 | HEK293 LGR2, CRE-luciferase, bursicon-stimulated, 4 h;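 active = drop in luminescence signal, shown as inhibition above about 50% in the replicate tests, limit read from the data, passing the limit was not always enough; inconclusive = probably only some replicates passing the limit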;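 also: agonist challenge used bursicon conditioned medium at about half maximal strength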
PGC1a acetyl inh: PGC1a acetylation modulation, inhibitor mode; hit rate 0.17% among 350,000; inhibition, % at 15.6 µM; U2OS PGC1a acetylation, AlphaScreen anti-acetyl-lysine; with virally co-expressed GCN5 acetyltransferase; AID 651687;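 active = every replicate shows inhibition of at least 40%; inconclusive = mean inhibition at least 40% but some replicate below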;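 also: 0% = neutral control wells and 100% = positive control wells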
EWS-Fli inh: inhibitors of EWS/Fli oncoprotein transcriptional activity; A673 NR0B1-luciferase reporter, viability-normalised; hit rate 0.67% among 350,000; inhibition, % at 12.6 µM; AID 651661;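 active = mean inhibition of at least 50% after viability correction, with every replicate also passing that limit; inconclusive = mean reaches 50% but only one of two replicates passes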;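 also: firefly luciferase signal divided by Alamar Blue viability fluorescence both relative to DMSO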
Ecoli rRNA inh: inhibits bacterial ribosomal RNA function over humanized ribosomes; E. coli WT GFP vs humanized-ribosome RFP mutants, fluorescence, 24 h; stronger effect = lower value; DMSO median 0, no signal -100; GFP signal change (wild-type ribosome), % (test concentration not listed); hit rate 1.6% among 350,000; AID 720706;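 active = significant combined selectivity score with lowered wild-type GFP, culture density cut under 30%, mutant RFP and density less affected; inactive = any of these conditions unmet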
* hit, by the source's call; u = inconclusive; x = no result given.

SMILES	PAX8 reporter	SIRT5 block	LGR2 inh	PGC1a acetyl inh	EWS-Fli inh	Ecoli rRNA inh
Cc1ccc(/C=C2\CCOC2=O)cc1	-24	-1	-7	x	-30	3
COc1ccc2c3c(n(C)c2c1)[C@@H](CO)N(C(=O)Nc1ccc(F)cc1)CC31CCN(C)CC1	x	x	-2	-5	1	1
Cc1ccc(N2C(=O)NC(NS(=O)(=O)c3ccccc3)(C(F)(F)F)C2=O)cc1 (stereo not drawn)	-2	-8	-9	x	-1	0
C[C@@H]1CN([C@H](C)CO)C(=O)c2cccc(NC(=O)Nc3ccc(C(F)(F)F)cc3)c2O[C@H]1CN(C)S(=O)(=O)c1cccs1	4	17*	9	2	17	4
COc1ccc(S(=O)(=O)N(C)C[C@@H]2Oc3cc(C#CC4CC4)ccc3S(=O)(=O)N([C@H](C)CO)C[C@H]2C)cc1	x	15*	7	-59	31	1
CCN(CC)S(=O)(=O)c1cc(NC(=O)C2CCN(c3ncnc4sc(C)c(C)c34)CC2)ccc1Cl	72*	-3	39	x	33	-1
O=S(=O)(NCc1cc(-c2ccc(Cl)cc2)no1)c1ccccc1	-7	x	x	11	x	x
C[C@@H]1CN([C@@H](C)CO)C(=O)Cc2cc(NS(=O)(=O)c3ccc(Cl)cc3)ccc2O[C@@H]1CN(C)CC1CCCCC1	106*	20*	8	2	-9	-55
COC(=O)C1=C(C)NC(C)=C(C(=O)OC)C1/C=C/c1ccccc1	x	1	-7	-11	13	-32*
COc1cccc(N2CCN(C(=O)CCSCc3ccccc3F)CC2)c1	2	-1	1	x	-5	-35*
C[C@H](CO)N1C[C@H](C)[C@H](CN(C)Cc2ccncc2)Oc2cc(C3=CCCC3)ccc2S1(=O)=O	x	1	-7	-17	-3	-6
CN1C(=O)c2cc(NC(=O)C3CCCC3)ccc2OC[C@@H]2O[C@@H](CC(=O)NCC3CC3)CC[C@@H]21	-40	3	-7	-7	-11	1
COCC(C)n1c(C)cc(C(=O)CSc2nc3ccccc3c(=O)[nH]2)c1C (stereo not drawn)	x	x	x	11	x	x
N#Cc1c(SCC(=O)Nc2ccc(C(F)(F)F)cc2)sc2c(O)cc(=O)[nH]c12	14	2	-3	-10	0	0
CC(C)NC(=O)N1[C@H](CO)[C@H](c2ccccc2)C12CN(C(=O)CN(C)C)C2	-1	3	-2	3	-3	2
CCCCC(=O)NC(=S)Nc1cccc(NC(=O)c2ccccc2)c1	-18	-2	-1	7	14	-19*
Fc1ccc(Nc2nc(NCc3ccco3)c3ccccc3n2)cc1	53	-5	32	x	16	-41*
CCS(=O)(=O)N[C@H]1C=C[C@@H](CC(=O)N2CCCCC2)O[C@H]1CO	2	x	x	4	5	x
Cc1ccc(CCc2nnc(SCC(=O)Nc3cccc(Cl)c3)n2-c2ccccc2)o1	91*	x	20	x	14	-2
C[C@@H]1CCCCO[C@@H](CN(C)Cc2ccc(Cl)c(Cl)c2)[C@H](C)CN([C@@H](C)CO)C(=O)c2cc(NC(=O)Nc3ccccc3)ccc2O1	86*	-1	-21	-46	5	1
C=CCSc1nc2ccccc2n1C(=O)/C=C/c1ccc(OC)c(OC)c1	x	-3	43	-8	u	12
Cn1ncc(Cl)c1C(=O)N/N=C/c1ccccn1	21	22*	3	-4	-4	13
O=C(O)c1ccccc1NS(=O)(=O)c1ccc(N/N=C/c2ccc(O)c(O)c2)c([N+](=O)[O-])c1	-7	21*	6	x	-12	-25*
N#C/C(=C\c1ccc(OCc2ccc(C(=O)O)cc2)cc1)C(=O)N1CCOCC1	87*	4	80*	x	81*	9
CCCNC(=O)N1CCC2(CC1)CN(C(=O)NC1CCCC1)[C@@H](CO)c1[nH]c3cc(OC)ccc3c12	8	5	14	0	7	-1
Cn1c(=O)n(Cc2ccc(Br)cc2)c2ccccc21	19	-2	16	x	8	-48*
